Screens deposited in PubChem BioAssay by National Center for Advancing Translational Sciences (NCATS).
This is one part of a sample in which hits are shown more often than they occur.
12-hLO inh = blocks human 12-lipoxygenase activity; purified 12-hLO, xylenol orange hydroperoxide absorbance; Potency, µM (top dose mostly 57.1 µM), without a hit: at the highest dose activity change, negative = inhibition, usual class: inhibitors; 150,000 compounds, 0.12% hits; AID 1452; further: nearly all actives have a fitted effect of over 55% in size
Target sequence (P18054 whole entry, looked up): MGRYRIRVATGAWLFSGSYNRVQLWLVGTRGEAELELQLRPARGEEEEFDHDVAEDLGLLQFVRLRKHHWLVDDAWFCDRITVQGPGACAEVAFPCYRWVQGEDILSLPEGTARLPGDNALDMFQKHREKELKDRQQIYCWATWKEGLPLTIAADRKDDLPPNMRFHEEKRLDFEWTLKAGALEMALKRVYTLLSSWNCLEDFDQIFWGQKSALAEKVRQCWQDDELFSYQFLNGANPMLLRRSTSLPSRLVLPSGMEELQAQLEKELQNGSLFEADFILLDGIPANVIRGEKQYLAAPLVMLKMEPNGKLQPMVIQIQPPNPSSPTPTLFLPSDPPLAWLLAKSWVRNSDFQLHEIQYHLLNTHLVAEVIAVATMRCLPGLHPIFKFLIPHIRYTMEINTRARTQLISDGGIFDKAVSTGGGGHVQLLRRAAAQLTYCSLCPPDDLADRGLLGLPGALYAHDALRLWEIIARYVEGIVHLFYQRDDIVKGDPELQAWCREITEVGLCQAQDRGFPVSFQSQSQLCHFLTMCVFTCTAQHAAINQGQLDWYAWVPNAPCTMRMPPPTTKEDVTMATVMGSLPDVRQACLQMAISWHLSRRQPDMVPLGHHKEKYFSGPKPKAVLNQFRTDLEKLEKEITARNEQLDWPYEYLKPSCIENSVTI
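150 nM 12hLO, 25 mM Hepes pH 7.0 + 0.01% Triton X-100; cpd preinc 15 min RT; 40 uM arachidonic acid, 30 min RT; Fe-XO 30 min; A573/A405 ratio as read-out.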
15-hLO-2 inh = inhibitors of human 15-lipoxygenase 2 (ALOX15B) | purified 15hLO-2, xylenol orange hydroperoxide absorbance | Potency, µM (top dose mostly 57.1 µM), for inactives: top-dose activity change, negative = inhibition, actives largely listed as inhibitors | 110,000 compounds, 0.56% hits; further: nearly all actives have a fitted effect of over 60% in size
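Purified human 15hLO-2 (50 nM) preincubated 15 min with compound, then 45 uM arachidonic acid for 90 min at RT in 25 mM Hepes pH 7.5, 0.01% Triton X-100. Hydroperoxide detected by Fe-xylenol orange; 573/405 nm absorbance ratio.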
Starred values were filed as active, the others as inactive; ? = inconclusive; . = no result shown; [ ] = dose if it differs, or a comment. The call rests on the fitted dose curve; in most records, active means well fitted curve in the direction sought with a large enough effect; inconclusive means small, poorly fitted or top-dose-only effect, or another doubt; inactive means no such curve, though single readings can be large; an effect the other way counts as inactive or inconclusive. On the % scale 0 is the no-effect control and ±100 the full control effect; potency means the concentration at half of the fitted maximal effect.

SMILES	12-hLO inh	15-hLO-2 inh
COC(=O)[C@@]1(Cc2ccc(OC)cc2)[C@H]2c3cc(C(=O)N4CCCC4)n(Cc4cc(F)cc5c4OCOC5)c3C[C@H]2CN1C(=O)c1ccccc1	-6%	-3%
Cc1ccc(S(=O)(=O)Nc2nc(C)c(NC(=O)OCCCl)s2)cc1	2%	-10%
Cc1ccc(S(=O)(=O)NNC(=O)CCC(=O)Nc2ccccc2)cc1	8%	.
COc1ccc2[nH]cc(CCNc3ccnc(-c4ccc5c(c4)OCO5)n3)c2c1	.	2%
Cc1cc(C)nc(/N=c2/ssnc2Cl)c1	-14%	-14%
c1ncc(-c2ccoc2)c(NC2CC2)n1	.	-4%
COc1cccc(CNc2ccc(N3CCCCC3)cc2)c1OC	-22%	25µM*
COc1cc(C)ccc1OCCOc1c(Cl)cc(Cl)cc1Cl	-9%	14%
O=C(NC(=S)Nc1ccccc1N1CCOCC1)c1ccc(-c2cccc(Cl)c2)o1	-8%	.
O=c1c(-c2ccccc2)coc2cc(O)cc(O)c12	11µM*	5%
O=C(NC(=S)Nc1ccc(S(=O)(=O)N2CCCCCC2)cc1)c1cccs1	2%	.
CC1(C)CC[C@]2(C(=O)O)CC[C@]3(C)C(=CCC4[C@@]5(C)CC[C@H](O)C(C)(C)C5[C@H](O)C[C@]43C)C2C1 (some centres undefined)	-1%	-11%
CCc1ccc2c(c1)N(C[C@H](C)CN(C)C)c1ccccc1S2	3%[11.4 µM]	4%[11.4 µM]
O=C(NC(=S)Nc1ccc(N2CCCCC2)cc1)c1cccs1	?	20µM*
COc1ccccc1-c1ccc2ncnc(N(C)Cc3ccco3)c2c1	.	11%
COC(=O)[C@@H]1C[C@@]2(O)[C@H](O)[C@H](O)[C@H](O)C[C@H]2N1Cc1ccc(N2CCOCC2)cc1	4%	16%
CC1CCC(C(C)C)[C@H](O)C1 (some centres undefined)	1%	-9%
COC1=CC(=O)C(C(=O)c2ccccc2)=CC1=O	-22%	-22%
COCC(=O)N1CCC2(CC1)CN(Cc1cc(C(F)(F)F)cc(C(F)(F)F)c1)C2	0%	21%
Cc1c(C)c2c(c(C)c1O)CC[C@@](C)(C(=O)O)O2	-6%[25.6 µM]	-22%[25.6 µM]
CC(=O)N=c1c(C#N)cc2c(=O)n3cccc(C)c3nc2n1CC(C)C	-9%	.
CCOc1ccc(C(=O)NC(=S)NC2CCCC2)cc1[N+](=O)[O-]	28µM*	.
CCOC(=O)C1(C)/C(=N/Nc2cccc(Cl)c2)C(=O)C(=O)N1c1ccccc1 (centres undefined)	3.2µM*	-21%
COc1ccccc1CNc1ccc(N2CCCCC2)cc1	-8%	-13%[2.29 µM]
COc1cc(C)ccc1OCCOc1cc(C)ccc1Cl	?	16µM*
SMILES	12-hLO inh	15-hLO-2 inh
CCC(C)CCCCC(=O)N[C@@H](CCN)C(=O)N[C@H](C(=O)N[C@@H](CCN)C(=O)N[C@H]1CCNC(=O)C([C@@H](C)O)NC(=O)[C@@H](CCN)NC(=O)[C@H](CCN)NC(=O)[C@H](CC(C)C)NC(=O)[C@@H](CC(C)C)NC(=O)[C@H](CCN)NC1=O)[C@@H](C)O (some centres undefined)	-13%[0.00818 µM]	117%[0.0915 µM]
C=CCNC(=O)c1cc([N+](=O)[O-])cc2c(=O)[nH]c(Nc3ccc(Cl)c(Cl)c3)nc12	-4%	?
N#CC1=C(N)SC(N)=C(C#N)C1c1ccnc2ccccc12	-12%	?
COc1ccccc1N1CSC2=C(C#N)C(c3ccc(SC)cc3)CC(=O)N2C1 (centres undefined)	?	20µM*
CN(Cc1cc(Br)cc(Br)c1N)C1CCCCC1	-5%	28%
O=S1(=O)OC(c2ccc(O)cc2)(c2ccc(O)cc2)c2ccccc21	6%[11.4 µM]	-9%[11.4 µM]
CN(C)[C@H]1C(=O)C(C(=O)NCN2CCCC2)=C(O)[C@]2(O)C(=O)C3=C(O)c4c(O)cccc4[C@@](C)(O)[C@H]3C[C@@H]12	-8%[25.6 µM]	25%[25.6 µM]
CN=c1nc(-c2ccccc2)n(-c2ccccc2)s1	?	1µM*
O=C(N/N=C/c1cccc([N+](=O)[O-])c1)c1cccs1	-4%	.
CC(C)OC(=O)c1cc(-c2ccc(C=O)o2)ccc1Cl	-4%	.
Cn1c(=O)c(-c2ccc(Cl)cc2)nc2cnc(N3CCNCC3)nc21	.	27%
CCCSC1=N/C(=C\c2ccsc2)C(=O)S1	-13%	-21%
O=[N+]([O-])c1ccc(Cl)c(C2Nc3cccc4cccc(c34)N2)c1	?	13µM*
COc1cc(C2C=C(C34CC5CC(CC(C5)C3)C4)NC(=S)N2)cc(OC)c1OC (centres undefined)	11µM*	-27%
O=c1cc(-c2ccc(O)cc2)oc2cc(O)cc(O)c12	-3%	-7%
C/C(=N\NC(=S)NCCc1ccccc1)c1cccs1	4µM*	.
O=C(NC(=S)Nc1ccccc1N1CCCCC1)c1ccc(-c2cccc([N+](=O)[O-])c2)o1	-3%	25µM*
COc1ccc(C2=Nc3cccc4cccc(c34)N2)cc1	11%	53%
Cc1cc(-c2ccc(N=Nc3cc(S(=O)(=O)O)c4ccccc4c3N)c(C)c2)ccc1N=Nc1cc(S(=O)(=O)O)c2ccccc2c1N	?	3.2µM*
